In PubChem BioAssay (NCI) one finds growth data, which are given here for 14 compounds.

Test systems include HCT-15 colon; HT29 colon; SNB-75 CNS; SNB-19 CNS; U251 CNS; PC-3 prostate; SK-MEL-5 melanoma; UACC-62 melanoma; SK-MEL-28 melanoma; LOX IMVI melanoma.
Common to all, as to experiment: NCI-60 one-dose screen, 48 h (100 = growth as untreated, 0 = no growth, -100 = all killed)
Holding throughout (settings): 10 µM unless noted

Compounds without any hit were thinned out: in the full panel of roughly 83,000, 20% have a hit.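 Method: cells in 96-well plates; compound added at one concentration; 48 h incubation; percent growth measured; values under 10 scored active.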 Unmarked numbers belong to inactive results. The source made the active and inactive calls.

For the compound `C=C(C)[C@@H]1CC[C@]2(C(=O)O)CC[C@]3(C)[C@H](CC[C@@H]4[C@@]5(C)C/C(=C/c6ccc(OC)cc6)C(=O)C(C)(C)[C@@H]5CC[C@]43C)[C@@H]12`, the growth was 5.16% (active) in the test on HCT-15 colon; 16% in the test on HT29 colon; 27.2% in the test with SNB-75 CNS; 32.3% in the test with SNB-19 CNS; 25.4% in the test with U251 CNS; 15.5% with PC-3 prostate. Moreover, the growth in the test on SK-MEL-5 melanoma was 6.21% (active); with UACC-62 melanoma, 17.1%; in the test with SK-MEL-28 melanoma, 41.3%.
As for `CC(=O)Oc1ccccc1C(=O)/C=C/c1cccc([N+](=O)[O-])c1`, the growth in the test on HCT-15 colon is 54.9%; in the test on HT29 colon it was 48.8%; in the test on SNB-75 CNS, 60.2%; in the test with SNB-19 CNS, 81.1%; in the test on U251 CNS it was 54.3%; in the test with PC-3 prostate it was 71.1%. Also, the growth in the test with SK-MEL-5 melanoma was 89.3%; with UACC-62 melanoma it was 85.7%; with SK-MEL-28 melanoma, 95.6%.
Take `Nc1c(C(=O)Nc2c(Cl)cccc2Cl)sc2nc3c(cc12)C(=O)CCC3`: the growth in the test with HCT-15 colon was 35.5%; in the test on HT29 colon, 13.3%; in the test with SNB-75 CNS, 14.1%; with SNB-19 CNS, 39.6%; in the test with U251 CNS, 26.4%; in the test with PC-3 prostate it was 39.9%. Further, the growth with SK-MEL-5 melanoma was 10.4%; with LOX IMVI melanoma it was 44.4%.
For the compound `O=S(=O)(NCCNc1cc(-c2cn(-c3ccccc3)nc2-c2cccc(O)c2)ccn1)c1cccc(F)c1`, the growth is 5.71% (active) with HCT-15 colon; 7.47% (active) in the test on HT29 colon; 48.1% in the test on SNB-75 CNS; 51.5% in the test with SNB-19 CNS; 32.3% in the test on U251 CNS; 25.4% in the test on PC-3 prostate. The growth with SK-MEL-5 melanoma was 26.9%; in the test with LOX IMVI melanoma, 36.5%.
Turning to `COc1cc2c3c(c4c5ccccc5[nH]c4c2c(OC)c1OC)C(=O)N(O)C3=O`, the growth in the test on HCT-15 colon was 45.8%; with HT29 colon it was 52.1%; in the test with SNB-75 CNS, 72.6%; in the test on SNB-19 CNS, 54.5%; with U251 CNS, 28%; in the test on PC-3 prostate, 43.8%. The values for the growth with SK-MEL-5 melanoma and in the test with LOX IMVI melanoma were 11.1% and 26.3%, respectively.
On to `CCCCCCCC(=O)SCC/C=C/[C@@H]1CC(=O)NCc2cccc(n2)CN(Cc2ccc(Cl)cc2)CC(=O)N[C@@H](C(C)C)C(=O)O1`, for which the growth with HCT-15 colon was 20.7%; in the test on HT29 colon it was -2.23% (active); with SNB-75 CNS it was 18.6%; with SNB-19 CNS, 15.3%; in the test on U251 CNS, -48.2% (active); in the test on PC-3 prostate it was 9.67% (active). Also, the values for the growth in the test with SK-MEL-5 melanoma and with LOX IMVI melanoma were -84.6% (active) and -61.5% (active), respectively.
Consider `COc1cccc(-c2nn(-c3ccccc3)cc2-c2ccnc(NCCCNS(=O)(=O)c3ccc(Br)cc3)c2)c1`, for which the growth in the test on HCT-15 colon is 42.5%; with HT29 colon, 9.65% (active); with SNB-75 CNS, 75.2%; in the test on SNB-19 CNS it was 60.2%; in the test with U251 CNS it was 40.2%; in the test on PC-3 prostate, 26.4%. The figures for the growth in the test with SK-MEL-5 melanoma and in the test on LOX IMVI melanoma were 39.9% and 56.6%, respectively.
For `CCc1cccc(CC)c1NC(=O)c1sc2nc3c(cc2c1N)CCCC3`, the growth in the test on HCT-15 colon is 55%; with HT29 colon, 77.4%; with SNB-75 CNS it was 54.2%; in the test with SNB-19 CNS it was 71.3%; in the test with U251 CNS, 73.4%; in the test on PC-3 prostate it was 63%. Moreover, the growth is 63.9% in the test on SK-MEL-5 melanoma and 75.2% in the test on LOX IMVI melanoma.
As for `C=C1C(=O)O[C@H]2[C@H]1CC/C(Cn1cc(-c3ccc(OC)cc3)nn1)=C\CC[C@@]1(C)O[C@@H]21`, the growth in the test with HCT-15 colon is -71.4% (active); with HT29 colon, -82% (active); with SNB-75 CNS, 91.4%; with SNB-19 CNS it was 69.5%; with U251 CNS, 23%; in the test on PC-3 prostate, 39.4%. Besides, the growth in the test with SK-MEL-5 melanoma is 41.8%; with LOX IMVI melanoma, -79.3% (active).
`CCc1ccccc1NC(=O)c1sc2nc3c(cc2c1N)CCCC3`: the growth with HCT-15 colon is 28.1%; in the test with HT29 colon, 13.5%; in the test on SNB-75 CNS, 12.3%; in the test with SNB-19 CNS, 37.6%; with U251 CNS it was 27.8%; in the test on PC-3 prostate it was 52.9%. Further, the growth in the test on SK-MEL-5 melanoma is 34.8%; with LOX IMVI melanoma, 36.5%.
On to `Nc1c(C(=O)Nc2c(Cl)cccc2Cl)sc2nc3c(cc12)CCCC3`, for which the growth in the test on HCT-15 colon was 41.9%; in the test with HT29 colon, 43.3%; in the test on SNB-75 CNS it was 71.6%; in the test on SNB-19 CNS it was 82.8%; in the test with U251 CNS it was 74.1%; in the test with PC-3 prostate it was 80%. The figures for the growth in the test on SK-MEL-5 melanoma and with LOX IMVI melanoma were 83.1% and 59.4%, respectively.
Consider `COc1cccc(-c2nn(-c3ccccc3)cc2-c2ccnc(NCCCNS(=O)(=O)c3ccc(Cl)cc3)c2)c1`, for which the growth was 34.4% in the test with HCT-15 colon; 11.3% in the test with HT29 colon; 71.2% with SNB-75 CNS; 52.1% in the test with SNB-19 CNS; 35.5% in the test with U251 CNS; 25.1% with PC-3 prostate. Moreover, the growth was 30.8% with SK-MEL-5 melanoma and 52.3% with LOX IMVI melanoma.
For the compound `CC(=O)OCCCCCCn1c2ccccc2c2c3c(c4c5ccccc5n(C)c4c21)C(=O)N(O)C3=O`, the growth was 69.5% in the test with HCT-15 colon; 23.7% with HT29 colon; 101% in the test with SNB-75 CNS; 77.5% in the test with SNB-19 CNS; 58.4% with U251 CNS; 52.9% in the test on PC-3 prostate. The growth in the test on SK-MEL-5 melanoma was 41.7%; with LOX IMVI melanoma, 5.8% (active).
As to `CNC(=O)c1cc(Oc2ccc3nc(NC(=O)Nc4ccc(Cl)cc4)sc3c2)ccn1`, the growth was 84.8% with HCT-15 colon; 68.8% in the test on HT29 colon; 50.6% in the test with SNB-75 CNS; 59.3% in the test with SNB-19 CNS; 37.3% with U251 CNS; 66% in the test with PC-3 prostate. Further, the results for the growth with SK-MEL-5 melanoma and in the test with LOX IMVI melanoma were 73.3% and 51.6%, respectively.
